Laboratory results from the supplement of paper PMC7695840.
Structures can show the parent of a compound that is named as a salt.

Columns and labels:
[1] = system: Staphylococcus aureus MW2 delta-mecA (mecA-); test: normalized GFP fluorescence (growth of mecA- strain) (fraction of control range); higher = more growth of mecA- strain; conditions: compound concentration: 150 uM; cefoxitin: subinhibitory; fluorescent label: GFP
Procedure, shortened: (§1)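 S. aureus MW2 cells, pre-induced, were used as a 1:1 mix of a DsRed strain carrying the gene and a GFP strain lacking it, in LB with a subinhibitory antibiotic dose set each day. At 5 µL/well they were placed onto 150 μM compound (1.5% DMSO) in 1536-well plates, one replicate, and kept unshaken for 20 h at 37 °C, 90% humidity. After DsRed (540/590) and GFP (485/520) reads scaled per plate to single-strain control medians, plates with high untreated ratios and rows with DsRed/GFP >10 were excluded.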

[2] = system: Staphylococcus aureus MW2 (mecA+); test: normalized DsRed fluorescence (growth of mecA+ strain) (fraction of control range); higher = more growth of mecA+ strain; conditions: compound concentration: 150 uM; cefoxitin: subinhibitory; fluorescent label: DsRed
Procedure, shortened: as §1

Row | SMILES | normalized GFP fluorescence [1] | normalized DsRed fluorescence [2]
1 | CN1CCN(CC/C=C2/c3ccccc3Sc3ccc(S(=O)(=O)N(C)C)cc32)CC1 | 0.0289 | 1.9
2 | O=C1CCc2ccc(OCCCCN3CCN(c4cccc(Cl)c4Cl)CC3)cc2N1 | 0.0969 | 0.824
3 | NCCCCCC(=O)O | 0.967 | 0.727
4 | CCC[C@H](N[C@@H](C)C(=O)N1[C@H](C(=O)O)C[C@@H]2CCCC[C@@H]21)C(=O)OCC [Perindopril Erbumine (Aceon)] | 0.225 | 0.779
5 | O=C1c2cccc3c2[C@H](CCC3)CN1[C@@H]1CN2CCC1CC2 [Palonosetron HCl] | 0.203 | 0.709
6 | CC(COc1ccccc1)NC(C)C(O)c1ccc(O)cc1 (stereo unspecified) | 0.474 | 0.631
7 | CC(C)(C)NC[C@H](O)COc1ccccc1C1CCCC1 | 0.435 | 0.586
8 | C[C@H]1O[C@H](O[C@H]2[C@H](O)[C@@H](O)[C@@H](O[C@H]3[C@H](O)[C@@H](O)C(O)O[C@@H]3CO)O[C@@H]2CO)[C@H](O)[C@@H](O)[C@@H]1N[C@H]1C=C(CO)[C@@H](O)[C@H](O)[C@H]1O (stereo partly specified) | 0.505 | 0.683
9 | CN1CCC(OC(c2ccccc2)c2ccccc2)CC1 | 0.0847 | 1.1
10 | CCCN(CCC)C(=O)C(CCC(=O)O)NC(=O)c1ccccc1 (stereo unspecified) | 0.792 | 0.55
11 | COc1cc2c(cc1OC)C(=O)C(CC1CCN(Cc3ccccc3)CC1)C2 (stereo unspecified) | 0.341 | 0.564
12 | COc1ccc2cccc(CCNC(C)=O)c2c1 [Agomelatine] | 0.243 | 0.62
13 | CC(=O)c1ccc2c(c1)N(CCCN1CCN(CCO)CC1)c1ccccc1S2 | 0.252 | 1.08
14 | C[C@@H]1C/C=C/C=C/C=C/C=C/[C@H](O[C@@H]2O[C@H](C)[C@@H](O)[C@H](N)[C@@H]2O)C[C@@H]2O[C@](O)(C[C@@H](O)C[C@H]3O[C@@H]3/C=C/C(=O)O1)C[C@H](O)[C@H]2C(=O)O | 0.448 | 0.753
15 | C#CCN[C@@H]1CCc2ccccc21 | 0.911 | 0.693
16 | CC(C)[C@H](N)C(=O)OCC(CO)OCn1cnc2c(=O)nc(N)[nH]c21 (stereo partly specified) | 0.546 | 0.722
17 | COc1ccc(OC)c(C(O)CNC(=O)CN)c1 (stereo unspecified) | 0.301 | 0.764
18 | CCOc1ccccc1OC(c1ccccc1)C1CNCCO1 (stereo unspecified) [Reboxetine mesylate] | 0.435 | 0.581
19 | CCCNC(=O)NS(=O)(=O)c1ccc(Cl)cc1 | 0.221 | 0.489

Row | SMILES | normalized GFP fluorescence [1] | normalized DsRed fluorescence [2]
20 | N[C@H](C(=O)O)[C@H](O)c1ccc(O)c(O)c1 [Droxidopa (L-DOPS)] | -0.00088 | 1.79
21 | CCC(=O)O[C@H](CC(=O)O)C[N+](C)(C)C | 0.307 | 1.23
22 | CCCC(=O)Nc1ccc(OCC(O)CNC(C)C)c(C(C)=O)c1 (stereo unspecified) | 0.332 | 0.62
23 | NCC(=O)CCC(=O)O | 0.315 | 1.12
24 | O.O.O.O.O=C([O-])CC(O)(CC(=O)[O-])C(=O)[O-].[Li+].[Li+].[Li+] | 0.18 | 1.09
25 | C[C@H](NCc1ccc(OCc2cccc(F)c2)cc1)C(N)=O | 0.957 | 0.675
26 | CCN(CC)Cc1cc(Nc2ccnc3cc(Cl)ccc23)ccc1O | 0.205 | 0.684
27 | O=S(=O)(O)NC1CCCCC1 | 0.457 | 0.493
28 | C/C=C/c1ccc(OC)cc1 | 0.443 | 0.71
29 | C=C[C@H]1CN2CC[C@H]1C[C@H]2[C@H](O)c1ccnc2ccc(OC)cc12 | 0.628 | 0.748
30 | COc1ccc2c3c1O[C@H]1C[C@@H](O)C=C[C@@]31CCN(C)C2 | 0.508 | 0.677
31 | O=C1Cc2cc(CCN3CCN(c4nsc5ccccc45)CC3)c(Cl)cc2N1 | 0.33 | 0.989
32 | CC(C)[C@H](N)C(=O)OCCOCn1cnc2c(=O)nc(N)[nH]c21 [Valaciclovir HCl] | 0.302 | 0.782
33 | CN1Cc2c(N)cccc2C(c2ccccc2)C1 (stereo unspecified) | 0.359 | 0.781
34 | CNCC[C@@H](Oc1ccccc1C)c1ccccc1 | 0.319 | 0.638
35 | CNCCC(Oc1ccc(C(F)(F)F)cc1)c1ccccc1 (stereo unspecified) | -0.00367 | 1.27
36 | O=C(NCC1CCCCN1)c1cc(OCC(F)(F)F)ccc1OCC(F)(F)F (stereo unspecified) | 0.508 | 0.624
37 | NC(=O)c1cc[n+](CC2=C(C(=O)O)N3C(=O)[C@@H](NC(=O)[C@@H](c4ccccc4)S(=O)(=O)[O-])[C@H]3SC2)cc1 | 0.172 | 1.03
38 | C[C@H]1[C@H](NC(=O)/C(=N\OC(C)(C)C(=O)O)c2csc(N)n2)C(=O)N1S(=O)(=O)O [Aztreonam (Azactam, Cayston)] | 0.136 | 1.17
